What all share (set-up): scale not given: direction of the effect not stated beside the values
For assay [1], the target named is Protein translocase subunit SecA (Escherichia coli (strain K12)) (UniProt P10408). As to the kind of experiment: Assay to Identify E. coli SecA ATPase Inhibitors. It counts as functional. As to conditions: 30 µM.
The target in assay [2] is T1, Ubiquitin-activating enzyme e1, putative (Leishmania donovani (strain BPK282A1)) (UniProt E9BSI1).
T1 sequence (whole entry): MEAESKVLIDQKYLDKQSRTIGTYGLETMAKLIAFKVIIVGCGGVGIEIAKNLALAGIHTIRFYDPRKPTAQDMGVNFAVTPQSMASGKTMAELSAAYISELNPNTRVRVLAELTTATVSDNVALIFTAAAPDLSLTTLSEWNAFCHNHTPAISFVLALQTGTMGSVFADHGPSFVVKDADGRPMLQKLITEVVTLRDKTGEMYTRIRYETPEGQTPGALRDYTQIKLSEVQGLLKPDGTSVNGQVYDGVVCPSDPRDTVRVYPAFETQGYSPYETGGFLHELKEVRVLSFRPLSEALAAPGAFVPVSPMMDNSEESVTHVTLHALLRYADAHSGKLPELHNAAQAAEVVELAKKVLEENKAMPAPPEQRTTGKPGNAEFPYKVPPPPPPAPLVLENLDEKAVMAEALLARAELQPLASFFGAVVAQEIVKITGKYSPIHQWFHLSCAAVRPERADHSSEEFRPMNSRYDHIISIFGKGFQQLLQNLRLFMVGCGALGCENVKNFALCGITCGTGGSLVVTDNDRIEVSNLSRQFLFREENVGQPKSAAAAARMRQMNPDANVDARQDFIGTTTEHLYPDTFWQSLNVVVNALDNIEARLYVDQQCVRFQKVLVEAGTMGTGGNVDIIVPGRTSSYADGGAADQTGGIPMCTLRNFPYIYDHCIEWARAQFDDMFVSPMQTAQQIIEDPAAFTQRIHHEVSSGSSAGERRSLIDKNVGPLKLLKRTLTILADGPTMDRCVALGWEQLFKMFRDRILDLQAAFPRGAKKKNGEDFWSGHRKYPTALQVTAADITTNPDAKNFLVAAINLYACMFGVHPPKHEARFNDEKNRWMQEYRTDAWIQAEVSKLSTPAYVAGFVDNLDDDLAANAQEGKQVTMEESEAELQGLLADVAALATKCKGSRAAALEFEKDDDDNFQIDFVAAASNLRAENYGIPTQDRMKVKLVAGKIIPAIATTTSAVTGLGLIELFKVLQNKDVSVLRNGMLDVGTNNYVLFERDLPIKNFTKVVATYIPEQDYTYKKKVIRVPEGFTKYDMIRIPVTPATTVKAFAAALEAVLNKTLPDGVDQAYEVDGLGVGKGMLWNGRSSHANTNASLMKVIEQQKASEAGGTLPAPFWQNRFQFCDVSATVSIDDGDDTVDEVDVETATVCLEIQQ
As to the kind of experiment: Leishmania donovani Ubiquitin Activating Enzyme (LdE1). The note with it: 30 µM. It counts as functional.

The target in assay [3] is AMP-activated protein kinase, AMPK (Homo sapiens) (UniProt P54646+O43741+P54619+Q9UGJ0+Q9Y478+Q13131+Q9UGI9). As to the kind of experiment: AMP-dependent Kinase enzyme assay. An in vitro enzyme assay that detects ADP turnover that is directly proportional to AMPK activity. This uses naive AMPK that is activated during the assay with MK-8722. It counts as functional. The note with it: 30 µM.

In assay [4] the target is Sialic acid-binding Ig-like lectin 9 (Homo sapiens) (UniProt Q9Y336). The experiment in a line: Hs-Siglec9 ALPHAscreen SOP 20170721. The note with it: 10 µM. For orientation: In Alpha technology, singlet oxygen from a donor bead excites a nearby acceptor bead.
Sialic acid-binding Ig-like lectin 9 (Homo sapiens), sequence (Q9Y336 whole entry): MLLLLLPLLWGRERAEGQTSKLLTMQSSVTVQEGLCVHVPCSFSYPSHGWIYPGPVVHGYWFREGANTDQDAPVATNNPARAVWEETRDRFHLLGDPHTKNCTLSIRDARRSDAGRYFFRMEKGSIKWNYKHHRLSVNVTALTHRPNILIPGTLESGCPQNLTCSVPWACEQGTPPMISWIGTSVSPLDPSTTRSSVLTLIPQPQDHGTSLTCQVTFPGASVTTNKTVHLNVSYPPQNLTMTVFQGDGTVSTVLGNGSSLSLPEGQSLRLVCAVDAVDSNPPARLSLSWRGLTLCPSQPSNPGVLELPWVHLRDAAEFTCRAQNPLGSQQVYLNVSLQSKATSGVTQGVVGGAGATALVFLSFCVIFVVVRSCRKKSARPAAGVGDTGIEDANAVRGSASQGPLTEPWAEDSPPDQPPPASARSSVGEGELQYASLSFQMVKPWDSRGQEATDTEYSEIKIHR
The subject of assay [5] is Trypanosoma cruzi. As to the kind of experiment: Trypanosoma cruzi phosphomannomutase and mannose-1-phosphate guanylyltransferase assay. It counts as functional. As to conditions: 10 µM.
Assay [6] concerns the target T2, Arginase-2, mitochondrial (Homo sapiens) (UniProt P78540).
T2 sequence (whole entry): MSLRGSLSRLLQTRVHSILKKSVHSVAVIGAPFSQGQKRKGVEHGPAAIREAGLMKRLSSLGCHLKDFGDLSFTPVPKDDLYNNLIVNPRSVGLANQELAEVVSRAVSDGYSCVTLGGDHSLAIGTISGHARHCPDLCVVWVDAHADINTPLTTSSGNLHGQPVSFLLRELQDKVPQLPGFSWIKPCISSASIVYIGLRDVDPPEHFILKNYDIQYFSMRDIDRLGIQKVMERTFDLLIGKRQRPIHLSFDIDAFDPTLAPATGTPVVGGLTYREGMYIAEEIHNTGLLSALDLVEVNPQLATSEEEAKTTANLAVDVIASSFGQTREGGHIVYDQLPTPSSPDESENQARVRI
As to the kind of experiment: in vitro enzyme assay to detect the production of urea directly proportional to the activity of Arginase II. Further: in the data most compounds retested in dose-response had high values. It counts as functional. As to conditions: 33.3 µM.

Assay [7] addresses T3, Proteasome subunit beta (Trypanosoma cruzi) (UniProt O96673).
T3 sequence (whole entry): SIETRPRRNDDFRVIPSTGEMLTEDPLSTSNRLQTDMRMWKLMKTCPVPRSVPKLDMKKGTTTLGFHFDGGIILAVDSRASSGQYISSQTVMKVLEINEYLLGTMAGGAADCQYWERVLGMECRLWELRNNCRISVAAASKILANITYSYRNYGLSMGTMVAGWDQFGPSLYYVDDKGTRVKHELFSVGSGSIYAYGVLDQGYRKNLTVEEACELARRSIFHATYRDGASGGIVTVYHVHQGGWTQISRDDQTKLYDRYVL
The experiment in a line: Trypanosoma cruzi proteasome chymotrypsin-like activity (TcProtChymo) assay. Further: in the data most compounds retested in dose-response had high values. It counts as functional. As to conditions: 9.37 µM.

Assay [8] is filed under the species Homo sapiens. The experiment in a line: To identify inhibition of the IFN signalling (Jak-Stat) pathway via expression of an eGFP reporter gene under the control of an IFN-stimulated response element (ISRE) containing MxA promoter. It counts as functional. The note with it: 30 µM. In general terms: Reporter assays use an easily measured gene product as a stand-in for the process of interest.

For assay [9], the target named is T4, Tyrosyl-tRNA synthetase, putative (Trypanosoma cruzi (strain CL Brener)) (UniProt Q4DSP6).
T4 sequence (whole entry): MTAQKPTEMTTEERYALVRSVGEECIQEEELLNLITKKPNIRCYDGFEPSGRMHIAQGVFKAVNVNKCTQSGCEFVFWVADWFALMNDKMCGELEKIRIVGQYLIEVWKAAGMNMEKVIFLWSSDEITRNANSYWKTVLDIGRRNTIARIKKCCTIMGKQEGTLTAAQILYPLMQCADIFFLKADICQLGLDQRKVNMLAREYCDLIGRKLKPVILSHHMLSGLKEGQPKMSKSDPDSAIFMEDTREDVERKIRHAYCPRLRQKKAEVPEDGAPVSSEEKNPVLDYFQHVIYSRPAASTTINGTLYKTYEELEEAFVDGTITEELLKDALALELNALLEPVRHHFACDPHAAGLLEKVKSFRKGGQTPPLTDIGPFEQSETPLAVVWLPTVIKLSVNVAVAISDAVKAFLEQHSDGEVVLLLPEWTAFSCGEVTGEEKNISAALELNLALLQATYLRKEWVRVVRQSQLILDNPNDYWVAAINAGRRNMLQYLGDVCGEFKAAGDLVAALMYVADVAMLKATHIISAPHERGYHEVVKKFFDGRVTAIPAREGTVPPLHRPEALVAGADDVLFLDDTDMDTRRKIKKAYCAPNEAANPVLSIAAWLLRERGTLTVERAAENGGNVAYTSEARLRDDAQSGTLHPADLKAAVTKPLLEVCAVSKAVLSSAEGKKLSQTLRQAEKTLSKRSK
The experiment in a line: Trypanosoma cruzi tyrosyl tRNA synthetase (TcYRS) _High Tyrosine SOP. Further: in the data most compounds retested in dose-response had high values. As to conditions: 30 µM. It counts as functional.

Assay [10] addresses T4, Tyrosyl-tRNA synthetase, putative (Trypanosoma cruzi (strain CL Brener)). As to the kind of experiment: Trypanosoma cruzi tyrosyl tRNA synthetase (TcYRS) SOP. It counts as functional. The note with it: 30 µM.
For assay [11], the target named is Chromo domain-containing protein 1 (Saccharomyces cerevisiae (strain ATCC 204508 / S288c) (Baker's yeast)) (UniProt P32657). The experiment in a line: ScCHD-1 Enzyme Inhibition Assay. Further: in the data most compounds retested in dose-response had high values. As to conditions: 30 µM. In kind it is functional.
Chromo domain-containing protein 1 (Saccharomyces cerevisiae (strain ATCC 204508 / S288c) (Baker's yeast)), sequence (P32657 whole entry, the tested form may be a part): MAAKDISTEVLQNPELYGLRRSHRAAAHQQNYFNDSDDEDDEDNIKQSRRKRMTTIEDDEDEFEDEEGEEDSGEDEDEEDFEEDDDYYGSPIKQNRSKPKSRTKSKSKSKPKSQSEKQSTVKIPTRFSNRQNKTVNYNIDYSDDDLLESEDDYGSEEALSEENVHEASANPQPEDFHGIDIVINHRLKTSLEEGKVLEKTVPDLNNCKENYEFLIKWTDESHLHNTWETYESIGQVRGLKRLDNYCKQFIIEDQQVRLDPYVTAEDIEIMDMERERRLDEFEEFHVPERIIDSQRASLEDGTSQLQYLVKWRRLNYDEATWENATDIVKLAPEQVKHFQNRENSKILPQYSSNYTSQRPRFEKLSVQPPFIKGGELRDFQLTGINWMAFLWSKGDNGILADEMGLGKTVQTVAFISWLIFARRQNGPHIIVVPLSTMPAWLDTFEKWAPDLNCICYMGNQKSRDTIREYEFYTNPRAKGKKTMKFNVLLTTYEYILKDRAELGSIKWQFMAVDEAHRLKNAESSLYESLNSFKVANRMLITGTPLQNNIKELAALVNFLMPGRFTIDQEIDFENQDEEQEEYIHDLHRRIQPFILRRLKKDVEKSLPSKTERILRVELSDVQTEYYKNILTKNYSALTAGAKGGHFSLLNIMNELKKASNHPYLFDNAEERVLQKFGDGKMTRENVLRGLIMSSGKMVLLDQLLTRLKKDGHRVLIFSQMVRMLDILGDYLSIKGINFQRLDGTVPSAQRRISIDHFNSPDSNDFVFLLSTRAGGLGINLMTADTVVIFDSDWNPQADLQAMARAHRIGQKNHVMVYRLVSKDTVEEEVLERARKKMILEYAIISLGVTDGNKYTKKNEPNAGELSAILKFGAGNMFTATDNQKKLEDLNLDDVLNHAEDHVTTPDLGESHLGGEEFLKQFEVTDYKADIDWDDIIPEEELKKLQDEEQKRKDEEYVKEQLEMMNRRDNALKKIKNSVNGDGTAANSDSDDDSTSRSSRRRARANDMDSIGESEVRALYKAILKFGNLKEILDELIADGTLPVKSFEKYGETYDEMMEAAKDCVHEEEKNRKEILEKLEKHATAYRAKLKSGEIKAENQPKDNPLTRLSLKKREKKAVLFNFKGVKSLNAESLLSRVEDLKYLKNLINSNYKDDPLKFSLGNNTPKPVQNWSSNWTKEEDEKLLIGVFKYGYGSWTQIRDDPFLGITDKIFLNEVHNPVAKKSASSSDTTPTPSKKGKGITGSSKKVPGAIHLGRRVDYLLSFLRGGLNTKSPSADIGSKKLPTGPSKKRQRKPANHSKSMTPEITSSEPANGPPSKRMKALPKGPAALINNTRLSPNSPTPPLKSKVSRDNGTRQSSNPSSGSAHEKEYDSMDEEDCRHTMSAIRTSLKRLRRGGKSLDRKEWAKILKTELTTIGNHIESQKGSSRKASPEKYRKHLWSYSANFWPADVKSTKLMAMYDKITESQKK

For some of these results: Results with a measured potency or affinity are listed apart.

Protein translocase subunit SecA (Escherichia coli (strain K12)), sequence (P10408 whole entry): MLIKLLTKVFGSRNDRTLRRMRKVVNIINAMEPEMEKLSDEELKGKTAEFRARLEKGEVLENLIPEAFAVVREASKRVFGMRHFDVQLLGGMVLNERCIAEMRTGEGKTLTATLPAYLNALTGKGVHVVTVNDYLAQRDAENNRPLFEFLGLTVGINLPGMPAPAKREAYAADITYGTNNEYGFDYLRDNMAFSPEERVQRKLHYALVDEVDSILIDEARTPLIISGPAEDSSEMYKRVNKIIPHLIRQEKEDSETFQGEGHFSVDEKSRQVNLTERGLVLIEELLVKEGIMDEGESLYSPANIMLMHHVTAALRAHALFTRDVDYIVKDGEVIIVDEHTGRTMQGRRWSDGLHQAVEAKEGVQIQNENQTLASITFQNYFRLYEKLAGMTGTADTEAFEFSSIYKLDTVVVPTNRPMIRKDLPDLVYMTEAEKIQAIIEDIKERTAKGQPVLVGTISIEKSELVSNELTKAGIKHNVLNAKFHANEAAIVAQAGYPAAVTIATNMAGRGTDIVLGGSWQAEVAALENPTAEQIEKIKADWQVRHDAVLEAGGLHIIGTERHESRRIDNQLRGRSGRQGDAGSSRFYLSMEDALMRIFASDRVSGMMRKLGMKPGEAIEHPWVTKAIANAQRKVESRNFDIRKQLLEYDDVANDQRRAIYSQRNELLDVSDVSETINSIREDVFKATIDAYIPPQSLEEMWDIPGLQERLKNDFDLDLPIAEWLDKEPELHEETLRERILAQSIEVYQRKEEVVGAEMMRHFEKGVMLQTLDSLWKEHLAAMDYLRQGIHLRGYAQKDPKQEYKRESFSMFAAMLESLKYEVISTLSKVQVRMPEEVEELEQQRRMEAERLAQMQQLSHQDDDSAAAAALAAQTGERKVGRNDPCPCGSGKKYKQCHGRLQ

For `CCOC(=O)CCC(=O)N1CCC(Oc2ccc(C(F)(F)F)cn2)CC1`, the Percent Effect in assay [1] was -1.66%; in assay [2], 7.79%; in [3], 4.3%; in assay [4] it was 13.1%; in assay [5], -6.41%; in [6] it was -1.94%. In addition, the Percent Effect in assay [7] is 14.1%; in assay [8], 20.3%; in [9] it was 3.17%; in assay [10], 11.5%; in assay [11] it was -5.92%.

As for `CCn1cnnc1CNC(=O)N1CCC(Cc2cccnc2)CC1`, the Percent Effect in assay [1] was -2.15%; in assay [2], -2.6%; in [3], -0.131%; in assay [4], 1.86%; in assay [5] it was -4.41%; in assay [6], 1.47%. Besides, the Percent Effect in assay [7] is 0.0808%; in assay [8], 7.54%; in [9], -1.91%; in assay [10], -4.71%; in [11], 8.62%.

On to `CC(=O)c1ccc(N2CCC(CO)(CCOc3ccccc3)CC2)nc1`, for which the Percent Effect is -4.34% in [1]; 0% in assay [2]; 3.88% in [3]; 4.67% in [4]; -3.05% in assay [5]; 20.7% in assay [6]. Besides, the Percent Effect is 9.48% in assay [7]; 20.6% in assay [8]; 3.23% in [9]; 8.64% in [10]; 1.85% in [11].

As to `CCc1nnc2n1CCN(C(=O)Cc1csc(-c3ccco3)n1)C2`, the Percent Effect in [1] is -4.35%; in assay [2], 15.2%; in assay [3], -5.8%; in [4] it was 9.4%; in assay [5], -1.04%; in assay [6], 3.8%. Also, the Percent Effect in assay [7] was 8.76%; in assay [8], 13.3%; in [9], 4.43%; in assay [10], 11.4%; in assay [11], -4.32%.

With `CS(=O)(=O)NCC1CCCN(C(=O)Nc2cccnc2N2CCCC2)C1` (stereo unspecified), the Percent Effect in assay [1] is -5.11%; in [2] it was 13.2%; in assay [3] it was -26.3%; in assay [4], -7.09%; in assay [5] it was -6.33%; in assay [6], 2.37%. The Percent Effect was 16.4% in assay [7]; -14.6% in [8]; 2.13% in assay [9]; 5.2% in assay [10]; -7% in assay [11].

For the molecule `CC(=O)N(Cc1noc(C)n1)C1CCN(Cc2ccncc2Cl)C1` (stereo unspecified), the Percent Effect in assay [1] was -3.16%; in assay [2], 16.5%; in assay [3], -1.3%; in [4], 0.699%; in assay [5], -1.95%; in assay [6], 2.8%. Also, the Percent Effect is 12.5% in assay [7]; 8.22% in assay [8]; 3.12% in [9]; 12.7% in assay [10]; -16% in assay [11].

Consider `CCCNC(=O)Nc1cccc2c1CCN(S(C)(=O)=O)C2`, for which the Percent Effect in assay [1] was -9.62%; in assay [2], 18.4%; in assay [3], -0.671%; in [4], 6.12%; in [5] it was 4.38%; in assay [6], -35.5%. Besides, the Percent Effect in assay [7] is 6.81%; in assay [8], -3.94%; in assay [9] it was 3.19%; in assay [10], 18.2%; in assay [11], -1.24%.

As for `COc1ncccc1CN1Cc2nnn(C)c2C(COCC2CC2)C1` (stereo unspecified), the Percent Effect in assay [1] is -1.6%; in [2], 7.79%; in [3], 4.07%; in assay [4], -3.49%; in assay [5], -5.62%; in assay [6], 3.23%. The Percent Effect in assay [7] was 1.92%; in assay [8] it was 2.8%; in assay [9], 4.23%; in [10], 14.1%; in [11], -4.09%.

Consider `Cc1n[nH]c(C2CN(C(=O)c3cnc[nH]3)CCO2)n1` (stereo unspecified), for which the Percent Effect in [1] is -2.98%; in assay [2] it was 7.79%; in assay [3] it was 4.4%; in assay [4] it was 7.68%; in assay [5] it was 3.62%; in [6] it was -1.05%. Moreover, the Percent Effect in assay [7] is 12.8%; in assay [8], -9.06%; in [9], 5.71%; in [10] it was 21.2%; in assay [11], -19.1%.

As to `Cc1ccc(CNCc2nnc3n2CCCC3C(F)(F)F)o1` (stereo unspecified), the Percent Effect in assay [1] is -2.71%; in [2] it was 5.33%; in assay [3] it was 2.9%; in assay [4] it was -7.37%; in [5], -6.13%; in assay [6], -3.12%. Also, the Percent Effect in assay [7] is 8.54%; in [8], 11.4%; in [9], 0.546%; in [10], 3.7%; in assay [11], -5.76%.

Consider `Cc1oncc1C(=O)N1CCC2(C1)CN(c1cccnc1)C(=O)CN2C` (stereo unspecified), for which the Percent Effect in [1] was -3.58%; in assay [2], 10.7%; in assay [3], -0.768%; in [4] it was -0.716%; in assay [5], 4.05%; in assay [6] it was -53.6%. The Percent Effect in [7] is 4.27%; in [8], -6.85%; in [9], 2.08%; in assay [10], 5%; in assay [11], -5.61%.

For the origin of these results see ChEMBL document CHEMBL3988442, “University of Dundee, Small-Polar-MMV Screening Library” (2021).
